Bioassay records as filed in PubChem.
Compounds with a hit are over-represented: about 3.5% of the library has one in this group of screens.
GPR151 ag: activators of human GPR151; activation, % at 11.2 µM; Q8TDV0; 1% of 650,000 active; AID 1508602; PathHunter beta-arrestin GPR151 cells, luminescence; in the data active = activation above about 4.9%;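 note: 0% = median of compound wells and 100% = cells with positive control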
TEAD-YAP block: TEAD-YAP interaction inhibition. HEK-TIYL cells, TEAD-Gal4/YAP UAS-luciferase luminescence. inhibition, % at 9.12 µM. 1.4% of 640,000 active; in the data active = inhibition above about 32%;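 note: 0% = median of test compound wells and 100% = reference inhibitor wells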
MITF primary: human MITF inhibition, primary screen | O75030 | 0.91% of 650,000 active | inhibition, % at 2.6 µM | AlphaScreen MITF homodimerization, bead proximity signal; in the data active = inhibition above about 50%;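 note: 0% = vehicle wells with protein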
Target sequence (O75030 whole entry, looked up): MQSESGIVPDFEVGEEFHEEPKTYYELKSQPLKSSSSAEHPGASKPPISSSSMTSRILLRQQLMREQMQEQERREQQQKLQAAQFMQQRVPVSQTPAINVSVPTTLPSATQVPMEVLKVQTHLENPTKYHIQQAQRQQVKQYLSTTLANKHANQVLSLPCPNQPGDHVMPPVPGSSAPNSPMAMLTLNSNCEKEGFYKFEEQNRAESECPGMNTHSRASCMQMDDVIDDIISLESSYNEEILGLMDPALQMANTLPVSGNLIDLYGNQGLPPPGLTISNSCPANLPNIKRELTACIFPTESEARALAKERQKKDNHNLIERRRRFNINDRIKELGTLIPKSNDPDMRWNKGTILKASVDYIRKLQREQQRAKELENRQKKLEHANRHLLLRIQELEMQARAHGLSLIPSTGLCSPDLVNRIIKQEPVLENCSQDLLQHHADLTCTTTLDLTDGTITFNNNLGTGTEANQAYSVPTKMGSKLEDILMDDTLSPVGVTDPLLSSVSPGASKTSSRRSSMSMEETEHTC
FBW7 activator: activators of human E3 ligase FBW7. 0.13% of 650,000 active. AID 1259310. normalized activity (activation), % at 26.1 µM. Q969H0. AlphaScreen FBW7–phospho-cyclin E peptide binding, activator screen; in the data active = normalized activity above about 1.9%;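 note: purified mutant Fbw7 with reduced substrate affinity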
An asterisk follows results filed as active.

SMILES	GPR151 ag	TEAD-YAP block	MITF primary	FBW7 activator
COc1cc(C=O)ccc1OCC(=O)c1ccccc1	-8	60*	1	0
COCCn1c(=NC(=O)Cc2ccccc2)sc2cc(OC)ccc21	0	2	-13	0
O=C(CCN1C(=O)C2CC=CCC2C1=O)N1CCN(c2ccccc2)CC1 (stereo not given)	0	-6	-3	0
COc1ccccc1CNc1nc(C)nc2sc(C)cc12	2	48*	1	0
Cc1ccc(C)c(-n2c3nc(=O)[nH]c(=O)c-3cc3cc([N+](=O)[O-])ccc32)c1	-1	57*	9	0
C=CCOC(=O)c1[nH]c2c(c1C)C(=O)CC(c1cccs1)C2 (stereo not given)	1	49*	-9	0
CC1(C)CC2CC(C)(CN2c2ccc(C(=O)O)cc2[N+](=O)[O-])C1 (stereo not given)	-1	35*	6	0
CCOC(=O)CNS(=O)(=O)c1cc(-c2nnc(Nc3ccc(Cl)c(Cl)c3)c3ccccc23)ccc1C	0	1	6	2.2*
O=C1c2ccccc2C(=O)N1N1C(=O)c2cccc3c([N+](=O)[O-])ccc(c23)C1=O	0	12	3	0
CC(C)c1ccc(C2NN=C(c3ccccc3)S2)cc1 (stereo not given)	-7	70*	-6	1
CC1=NOC(=O)/C1=C/c1ccccc1OS(=O)(=O)c1ccc(C)cc1	0	5	70*	0
Cc1ccc2c(C)nc(N3CCCC(NCC4COc5ccccc5O4)CC3)nc2c1 (stereo not given)	0	-18	5	1.9*
O=C1N/C(=C\c2cc3c(cc2Br)OCO3)C(=O)N1Cc1ccc(F)cc1	0	2	7	0
Cc1cc(C(=O)CO/N=C/c2ccco2)c(C)n1Cc1ccco1	4	53*	-5	0
CNC(=O)c1ncccc1Nc1cc(Nc2ccc3c(c2)NC(=O)C3)ncc1C(F)(F)F	-1	-8	8	0
COc1ccc(NC(=O)c2sc3nc4cc(C)ccc4cc3c2N)cc1OC	0	1	11	0
c1cnc2ccc(Nc3nc(NC4CC4)c4ncn(-c5ccsc5)c4n3)cc2c1	1	9	18	0
CNC(=O)c1ccccc1Nc1cc(Nc2ccc3c(c2)CCC(=O)N3C)ncc1C(F)(F)F	-1	78*	-2	0
O=c1c2c(-c3ccccc3)csc2ncn1Cc1ccccc1	-1	10	1	0
Cc1ccc2cc3cc(C(=O)N4CCN(C)CC4)oc3nc2c1	1	45*	-22	0
O=C1C(=O)N(Cc2ccc(Cl)c(Cl)c2)c2ccc([N+](=O)[O-])cc21	2	8	-4	0
Cc1cc(NCc2cccc(C(F)(F)F)c2)nc(Nc2ccc(C(F)(F)F)cc2)n1	0	10	-4	0
COc1ccc(-n2nc(C(=O)NCC(=O)Nc3ccc(C(C)C)cc3)c3ccccc3c2=O)cc1	2	14	-5	0
CCCn1c(=O)oc2cc(Cl)ccc21	-1	3	-8	0
CC(C)N(Cc1nc(-c2ccccc2)no1)C(=O)CN1C(=O)c2ccccc2C1=O	0	-3	1	0
SMILES	GPR151 ag	TEAD-YAP block	MITF primary	FBW7 activator
Cc1ccc(-c2cccc3cnc(Nc4ccc(C(=O)N5CCOCC5)cc4)nc23)cn1	0	49*	22	0
Cc1sc2ncnc(Nc3ccc(Cl)cc3)c2c1C	1	-1	-3	0
COc1cc(/C=N/O)ccc1OCc1ccccc1F	-4	38*	-13	0
CC1(C)OC2OC(C(=O)NC(CCC(=O)O)C(=O)O)C3OC(C)(C)OC3C2O1 (stereo not given)	0	-5	-2	1
c1ccc(Nc2nc(Nc3ccc(N4CCOCC4)cc3)nc3c2ncn3-c2ccsc2)cc1	0	11	9	0
CCCOc1ccc(/C(O)=C2\C(=O)C(=O)N(CCCN(C)C)C2c2ccc(OC)c(OC)c2)c(C)c1 (stereo not given)	-2	33*	15	0
COc1cc(C2CC(c3c(O)cc(C)oc3=O)=Nc3ccccc3S2)cc(OC)c1O (stereo not given)	1	44*	12	0
C=CS(=O)(=O)c1ccc(C(C)(C)C)cc1	3	68*	19	0
CCOc1ccc(-n2cc(-c3ccccc3)c3c(NCc4ccc5c(c4)OCO5)ncnc32)cc1	1	0	5	0
CN(C)c1ccc(C2OCC3(CO2)SC(=O)NC3=O)cc1 (stereo not given)	-1	12	11	4.9*
COc1ccc(C2C=C(c3cccc(Br)c3)Nc3nnnn32)cc1OC (stereo not given)	1	3	0	0
OC1CCN(Cc2ccc3c(c2)CN(CC2CC=CCC2)CCO3)CC1 (stereo not given)	4	-22	5	0
O=C(Nc1ccc(Cl)cc1C(F)(F)F)c1cnccn1	0	-6	-18	0
CCOc1cc(Br)c(/C=C2/NC(=O)NC2=O)cc1OCC	0	44*	7	0
OCCNc1nc(Nc2ccccn2)nc2c1ncn2-c1ccsc1	1	69*	-5	0
O=C(Nc1ccc([N+](=O)[O-])cc1)c1cccc(S(=O)(=O)Nc2cccc(F)c2)c1	0	33*	-11	0
Cc1ccccc1NC(=O)COc1ccc(Br)cc1C=O	0	45*	10	0
c1ccc(Nc2nc(Nc3ccc4ncccc4c3)nc3c2ncn3-c2ccccc2)cc1	-2	42*	7	1
CN(C)c1ccc(NC(=S)c2ccccn2)cc1	-9	93*	33	-1
COCCn1nnnc1C(c1ccncc1)N1CCN(c2cc(C)ccc2C)CC1 (stereo not given)	-1	5	13	0
O=C1CC(c2ccccc2)CC(O)=C1C=NCc1ccccc1Cl (stereo not given)	2	51*	7	0
COc1ccc(/C=C(\C#N)c2ccccc2)c(OC)c1	-1	32*	-20	0
CCOC(=O)N1CCN(c2c(NCc3ccccc3)c(=O)c2=O)CC1	0	56*	-5	0
O=C(Nc1cccc(C(F)(F)F)c1)c1nn2c(C(F)(F)F)cc(-c3ccccc3)nc2c1Cl	0	-6	16	0
CCNC(=O)[C@@H]1C[C@@H](NCc2ccc(SC)cc2)CN1Cc1ccc2ccccc2c1	0	2	24	1
SMILES	GPR151 ag	TEAD-YAP block	MITF primary	FBW7 activator
Cc1cc2ncn(C(=O)c3c(-c4c(Cl)cccc4Cl)noc3C)c2cc1C	0	-10	9	2.4*
COC(=O)c1c(C)oc2ccc(N(C(=O)c3c(OC)cccc3OC)S(=O)(=O)c3ccc(Cl)cc3)cc12	1	3	3	0
COCCn1c(C)cc(C(=O)CSc2nnc(C)s2)c1C	-6	70*	-2	0
COC(=O)c1ccccc1NC(=O)NNC(=O)c1ccccc1-n1cccc1	-1	2	15	0
Cn1cc(-c2ccc3cnc(Nc4ccc(-n5cnc(N6CCOCC6)n5)cc4)nc3c2)cn1	2	96*	10	0
O=C(Cc1ccccc1)N1CCN(S(=O)(=O)N2CCOCC2)CC1	1	9	3	0
